ELG1 genotoxic: qHTS screen for small molecules that induce genotoxicity in human embryonic kidney (HEK293T) cells expressing luciferase-tagged ELG1; HEK293T ELG1-luciferase reporter, luminescence, 16 h; 330,000 tested, 1.3% active; Potency, µM (series often up to 46 µM), without a hit: at the top dose activity change, positive = activation, actives largely listed as activators; also: % of control where 0% means no effect; nearly all actives have a fitted effect of over 60% in size
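After overnight (16 hr) compound treatment at 37 °C, ELG1-luciferase HEK293T cells were lysed with ONE-Glo; luminescence quantified 30 min later at room temperature.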
NPC1 promoter act: qHTS Assay for NPC1 Promoter Activators. Huh7 NPC1 promoter luciferase reporter, 24 h. Potency, µM (titrated, usually from 9.22 µM), for inactives: at the top dose activation, most hits filed as activators. 320,000 tested, 2.4% active. AID 485313, 2010; also: % of control where 0% means no effect; nearly all actives have a fitted effect of over 60% in size
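Luminescence read-out of NPC1 promoter-driven luciferase in stably transfected Huh7 cells; compounds delivered in DMSO and left 24 h at 37C, 5% CO2, qHTS titration format.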
ELG1 repair inh: qHTS screen for small molecules that inhibit ELG1-dependent DNA repair in human embryonic kidney (HEK293T) cells expressing luciferase-tagged ELG1; AID 504467, 2011; Potency, µM (top dose mostly 46.1 µM), inactives show at the highest dose activity change, negative = inhibition, most hits filed as inhibitors; HEK293T ELG1-luciferase reporter, luminescence, 16 h; DNA damage induced by 5-fluorouridine; 330,000 tested, 2.3% active; also: % is scaled to controls: 0 for no effect and ±100 for the full control effect; nearly all actives have a fitted effect of over 55% in size
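Luminescence from the luciferase reporter, measured 30 min after ONE-Glo reagent at room temperature, was the read-out. Beforehand, 2,000 cells per well were exposed for 16 hr at 37 °C to 5-fluorouridine together with compound or vehicle.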
SMN2 splice up: qHTS Assay for Enhancers of SMN2 Splice Variant Expression | HEK293 SMN2-luciferase splicing reporter, luminescence, 30-36 h | Potency, µM (doses to about 46.1 µM), without a hit: at the highest dose activity change, positive = activation, usual class: activators | 210,000 tested, 2.8% active | AID 1458, 2008; also: % of control where 0% means no effect; nearly all actives have a fitted effect of over 55% in size
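HEK293 cells carry an SMN2 minigene-luciferase reporter in which exon 7 inclusion puts luciferase in frame. Cells were seeded at 2000 cells/well, attached for 10-12 hours, then exposed to compounds for 30-36 hours at 37C before ONE-Glo luminescence.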
Rab9 promoter act: qHTS Assay for Rab9 Promoter Activators; Huh7 Rab9 promoter-luciferase reporter, luminescence, 24 h; Potency, µM (highest dose often 9.22 µM), inactives show at the highest dose activation, negative = inhibition, hits mostly activators; 320,000 tested, 2.8% active; AID 485297, 2010; also: % of control where 0% means no effect; nearly all actives have a fitted effect of over 60% in size
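Luciferase signal after 10 min detection reagent at ambient indicates Rab9 promoter upregulation; stably transfected Huh7 cells were treated 24 h with compound in DMSO at 37 °C, 5% CO2.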
FLuc modulator: qHTS profiling assay for firefly luciferase inhibitor/activator using purifed enzyme and Km concentrations of substrates (counterscreen for miR-21 project); Potency, µM (highest dose often 57.5 µM), for the others: top-dose activity change, negative = inhibition, hits mostly inhibitors; purified FLuc, Km substrates, luminescence inhibition; Luciferin 4-monooxygenase (Photinus pyralis), P08659; 360,000 tested, 6.9% active;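 also: plate controls were vehicle for no effect and reference inhibitor for full effect; nearly all actives have a fitted effect of over 55% in size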
Target sequence (P08659 whole entry, looked up): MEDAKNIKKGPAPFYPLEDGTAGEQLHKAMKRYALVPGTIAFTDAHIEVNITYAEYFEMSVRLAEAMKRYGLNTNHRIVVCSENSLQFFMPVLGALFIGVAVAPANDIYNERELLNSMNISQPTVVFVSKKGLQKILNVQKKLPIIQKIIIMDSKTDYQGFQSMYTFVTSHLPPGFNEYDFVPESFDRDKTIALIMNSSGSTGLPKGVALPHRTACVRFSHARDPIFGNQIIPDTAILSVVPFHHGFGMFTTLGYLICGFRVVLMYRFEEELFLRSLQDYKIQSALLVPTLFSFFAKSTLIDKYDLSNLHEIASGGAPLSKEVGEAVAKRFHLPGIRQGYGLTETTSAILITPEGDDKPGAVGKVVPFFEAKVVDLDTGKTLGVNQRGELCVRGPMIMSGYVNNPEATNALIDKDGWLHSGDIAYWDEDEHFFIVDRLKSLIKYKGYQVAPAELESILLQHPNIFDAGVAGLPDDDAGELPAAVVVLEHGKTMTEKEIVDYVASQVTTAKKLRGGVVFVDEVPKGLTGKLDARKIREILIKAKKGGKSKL
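Purified P. pyralis luciferase (10nM final) with 10uM D-luciferin and 10uM ATP (Km levels) in 50mM Tris acetate pH 7.5, 10mM Mg acetate, 0.01% Tween-20, 0.05% BSA; qHTS 6-point titration, ~60 µM downward; luminescence read.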
* = called active by the depositor; ? = inconclusive; . = not tested or not shown; [ ] = another dose, or the depositor's remark. Compounds with a hit are over-represented: about 9.2% of the library has one in this group of screens. Calls follow the shape of the dose curve; as a rule, active = well fitted curve in the direction sought with a large enough effect; inconclusive = small, poorly fitted or top-dose-only effect, or another doubt; inactive = no such curve, though single readings can be large; an effect the other way counts as inactive or inconclusive. Potency is read from the fitted curve at half-maximal effect.

SMILES | ELG1 genotoxic | NPC1 promoter act | ELG1 repair inh | SMN2 splice up | Rab9 promoter act | FLuc modulator
Cc1nc(N=Nc2ccc(O)cc2)n[nH]1 | ? | 3.2µM* | ? | . | ? | 17µM*
CN(C)c1ccc(CNC(=O)C(Cc2ccccc2)NS(=O)(=O)c2ccc3c(c2)oc(=O)n3C)cc1 (stereo unspecified) | . | . | . | 2% | . | 4%
Cc1ccc(OCC(=O)NS(=O)(=O)c2ccc(Cl)cc2)cc1 | 8% | 1% | -7% | . | -7% | 1%
CC(C)[C@@H](C(=O)N1CCCC1)N1C(=O)N2CCc3c([nH]c4ccccc34)[C@@]2(C)C1=O | -5% | -1% | -14% | . | -1% | 2%
CCOC(=O)c1sc2nc3c(SCC(=O)O)cc(C(=O)c4cc(F)ccc4O)cn3c(=O)c2c1C | 4% | 1% | 24% | 23% | -3% | 8.5µM*
O=c1oc2ccccc2nc1/C=C(\O)c1ccccc1 | 0% | 1% | -10% | . | 14% | ?
COc1ccc(Nc2nc(CN3CCOCC3)nc3sc4c(c23)CCC(C)C4)cc1OC (stereo unspecified) | 2% | -7% | 6.5µM* | 0% | 0% | -14%
O=C(N/N=C/c1cccs1)c1ccc2c(c1)OCO2 | 9.2µM* | 2.5µM* | ? | 13µM* | 1.3µM* | 2.7µM*
COc1cc(/C=N/NC(=O)c2cc(-c3cccs3)nc3ccccc23)ccc1O | -1% | -2% | ? | . | -1% | 6.7µM*
COc1ccccc1N1CCN(C(=O)Cn2c(=O)oc3cc(S(=O)(=O)N4CCCC4)ccc32)CC1 | 1% | -3% | -1% | . | 0% | 7%
O=C(Nc1cccc([N+](=O)[O-])c1)c1ccc(CN2CCOCC2)cc1 | 7% | 22% | 4% | . | 24% | 17µM*
Fc1ccc(Nc2nc(-c3ccncc3)cs2)cc1 | -1% | ? | ? | ? | ? | ?
COc1ccc(-c2nc3c4ccccc4ccn3c2CN2CCOCC2)cc1OC | ? | -1% | ? | . | 14% | ?
COc1ccc(Nc2cc(C(=O)NCc3ccccn3)c3ccccc3n2)c(OC)c1 | -6% | 6% | ? | 1% | ? | 11µM*
CCCCn1c(N)c(N(CC(C)C)C(=O)CCCc2cccs2)c(=O)[nH]c1=O | 1% | -1% | 16% | . | 0% | -2%
CCCCNC(=S)N1CCC(Cc2ccccc2)CC1 | 7% | -1% | -1% | . | 6% | ?
COc1ccccc1NC(=O)N(Cc1ccco1)Cc1cc2cc(C)cc(C)c2[nH]c1=O | -4% | -2% | 18µM* | -15% | 2% | -27%
O=C(COc1ccc(Br)cc1Br)NC(=S)N1CCCc2ccccc21 | 23µM* | -1% | ? | 3% | 20% | 17µM*
O=[N+]([O-])c1ccc(/C=C/c2ccc3cccc([N+](=O)[O-])c3n2)cc1 | 4% | 0% | 10% | -41% | 10% | -3%
CN(C(=O)COC(=O)c1c2c(nc3ccccc13)CCCC2)c1c(N)n(Cc2ccccc2)c(=O)[nH]c1=O | 4% | 1% | 0% | . | -1% | -2%
Cc1oc(C(=O)O)cc1COc1ccc2c3c(c(=O)oc2c1C)CCCC3 | 2% | 9% | -2% | 5% | 11% | -4%
Cc1ccc(CSc2nnc(SCC(=O)N/N=C/c3c(C)nn(-c4ccccc4)c3C)s2)cc1 | -13% | ? | ? | 9% | ? | 4.3µM*
Cc1nn(C)cc1C(C)NC(=O)c1cc(COc2cccc3cnccc23)on1 (stereo unspecified) | -14% | -7% | 18µM* | . | -12% | -2%
Cc1c(O)c2ccccc2oc1=O | 1% | -2% | 19% | . | 0% | -5%
Cc1cnc(C(=O)Nc2nnc(C)s2)cn1 | 13% | 23% | ? | 1% | 12% | -14%
SMILES | ELG1 genotoxic | NPC1 promoter act | ELG1 repair inh | SMN2 splice up | Rab9 promoter act | FLuc modulator
CCOc1c(Cl)cc(Cl)cc1CNCCSc1nnnn1C | . | . | . | -12% | . | -9%
Cc1ccc2c(ccn3cc4c(c(=O)n(C)c(=O)n4C)c23)c1 | ? | 4% | -5% | -6% | -16% | 2.7µM*
Cc1ccc2nc(SCC(=O)N3CCOCC3)[nH]c2c1 | 9.2µM* | 2.5µM* | ? | ? | 1.6µM* | 6.7µM*
O=C(c1cnn2c(C(F)(F)F)cc(-c3cccs3)nc12)N1CCN(Cc2ccccc2)CC1 | -14% | -2% | 6.5µM* | -15% | -2% | 3%
CSc1nnc2c(n1)[nH]c1c(C)cccc12 | -6% | 4% | ? | -32% | 7% | ?
Cc1ccc(NC(=O)c2cc(N(C)C)ccc2[P+](=O)O)cc1 | ? | 11% | ? | -7% | 2% | 19µM*
CC1CCCN(Cc2c(O)ccc3c(=O)c(-c4nc5ccccc5s4)c(N)oc23)C1 (stereo unspecified) | 5% | 9% | 4% | -15% | 5% | 6.7µM*
COc1ccc2c(c1)O/C(=C\c1ccccc1C)C2=O | 14% | 29% | ? | . | ? | 13µM*
CCOc1ccc(N(CC(=O)Nc2ccc(C)cc2)S(C)(=O)=O)cc1 | ? | 3.5µM* | ? | . | 0.89µM* | 15µM*
N/C(=N\OC(=O)c1cc(Cl)ccc1Cl)c1cccnc1 | 21µM* | 14% | ? | ? | ? | 9.5µM*
O=C(CSc1nccn1-c1ccccc1)Nc1nc2ccccc2s1 | . | . | . | . | . | 24µM*
CC1CN(S(=O)(=O)c2cccc(-c3cn4cccnc4n3)c2)CC(C)O1 (stereo unspecified) | -1% | 19% | -33% | -9% | -4% | -1%
CCC(C(=O)Nc1ccccc1OC)n1nc(C)c2sc3ccccc3c2c1=O (stereo unspecified) | . | . | . | . | . | 5%
CCOC(=O)C1(CCCc2ccccc2)CCN(C(=O)CN2C(=O)CSC2=O)CC1 | -8% | -8% | 12µM* | . | -1% | 0%
